Measurements published in PubChem BioAssay (Tox21).
Records with an inconclusive call do not appear. Activity calls are given as the source filed them. Unless noted, calls come from the whole dose curve.

Tests used:
[1] = Nuclear factor erythroid 2-related factor 2/antioxidant responsive element (Nrf2/ARE) small molecule agonists: qHTS cell viability counter screen in human keratinocytes (AID 1919968; active = well fitted curve in the direction sought with a large enough effect in the repeat runs; an effect the other way counts as inactive or inconclusive; note: nearly all actives have a fitted effect of over 55% in size; note: potency is the fitted concentration of half-maximal effect)
Procedure, shortened: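 Parallel cytotoxicity read: KeratinoSens HaCaT cells, compound treatment 23 h, viability by CellTiter-Fluor fluorescence 1 h post-reagent.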

[2] = Nuclear factor erythroid 2-related factor 2/antioxidant responsive element (Nrf2/ARE) small molecule agonists: luciferase reporter gene qHTS assay in human keratinocytes (AID 1919969); note: nearly all actives have a fitted effect of over 35% in size; note: potency is the fitted concentration of half-maximal effect
[3] = biological target: Gonadotropin-releasing hormone receptor (Homo sapiens) (UniProt P30968); assay: Human gonadotropin-releasing hormone receptor (GnRHR) small molecule agonists, calcium flux assay in GnRHR-HEK293 cells (AID 1920063); note: nearly all actives have a fitted effect of over 35% in size
Procedure, shortened: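 Calcium flux, agonist mode, human GnRHR stably integrated in HEK293; dye 1 h at 37 C before compound; Ex/Em=480/540 kinetic read, 3 min; 15 concentrations, triplicate.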

[4] = biological target: KiSS-1 receptor (Homo sapiens) (UniProt Q969F8); assay: Human kisspeptin (KISS1R) small molecule agonists, calcium flux assay in KISS1R-HEK293 cells (AID 1920064; active = well fitted curve in the direction sought with a large enough effect in the repeat runs; an effect the other way counts as inactive or inconclusive)
Procedure, shortened: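 Triplicate 15-concentration series were applied to dye-loaded human KISS1R HEK293 cells, and agonist-evoked calcium fluorescence was captured for 3 min.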

[5] = G protein-coupled receptor (GPCR) small molecule agonists, calcium flux assay: HEK293 wild type cell line counter screen (AID 1920065)
Procedure, shortened: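 Non-specific calcium responders were flagged by adding DMSO-dissolved compounds to dye-loaded cells and reading 480/540 nm fluorescence each second for 3 min; ATP served as positive control.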

[6] = p53 small molecule agonists, cell-based qHTS assay with rat liver microsomes (AID 1963578)
Procedure, shortened: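 Metabolic activation is supplied by rat liver microsomes with NADPH (each 0.5 mg/mL final). p53RE-bla cells incubate with compound 16 h at 37 C; reporter activity is measured by LiveBLAzer fluorescence.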

[7] = p53 small molecule agonists, cell-based qHTS assay with rat liver microsomes: qHTS cell viability counter screen (AID 1963580); note: nearly all actives have a fitted effect of over 45% in size
Procedure, shortened: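 Rat liver microsome (0.5 mg/mL final) and NADPH (0.5 mg/mL final) co-incubation with compounds for 16 h at 37 C on HCT-116 p53RE-bla cells; cytotoxicity taken from intracellular ATP luminescence.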

[8] = p53 small molecule agonists, cell-based qHTS assay (AID 1963582; active = well fitted activation curve with a large enough effect in the signal ratio in the repeat runs, not every such curve was filed as active; the % refers to the signal ratio; note: potency is the fitted concentration of half-maximal effect)
Procedure, shortened: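 Beta-lactamase reporter cells (p53RE-bla) treated with compounds for 16 h at 37 C; FRET substrate, 2 h, room temperature; fluorescence intensity.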

[9] = biological target: 5-hydroxytryptamine receptor 2A (Homo sapiens) (UniProt P28223); assay: 5-hydroxytryptamine receptor 2A (HTR2A) small molecule agonists, cell-based qHTS assay (AID 1963587); note: nearly all actives have a fitted effect of over 30% in size
Procedure, shortened: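 Kinetic calcium-flux fluorescence (2 min, 1 sec intervals) after compound addition in agonist mode. HTR2A-CHO cells were cultured 18 h, then dye-loaded 1 h at 37 C.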

[10] = biological target: Muscarinic acetylcholine receptor M1 (Homo sapiens) (UniProt P11229); assay: Cholinergic receptor muscarinic 1 (CHRM1) small molecule agonists, cell-based qHTS assay (AID 1963589); note: nearly all actives have a fitted effect of over 35% in size
Procedure, shortened: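 qHTS, 15-point titration, 3 independent runs: compounds pin-transferred onto dye-loaded CHRM1-CHO cells (human M1), calcium fluorescence followed every second to detect agonism.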

[11] = biological target: Beta-2 adrenergic receptor (Homo sapiens) (UniProt P07550); assay: Adrenergic beta2 receptor (ADRB2) small molecule antagonists, cell-based qHTS assay (AID 1963592); note: nearly all actives have a fitted effect of over 50% in size; note: potency is the fitted concentration of half-maximal effect
Procedure, shortened: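 Assay format: CHO-ADRB2 cells, 18-20hr seeding at 37C/5% CO2, then compound plus 1nM isoproterenol agonist mix for 0.5hr RT. Homogeneous time-resolved fluorescence cAMP detection after 1hr, expressed as 665/615 nm ratio.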

[12] = biological target: 5-hydroxytryptamine receptor 2A (Homo sapiens) (UniProt P28223); assay: 5-hydroxytryptamine receptor 2A (HTR2A) small molecule antagonists, cell-based qHTS assay (AID 1963586); note: nearly all actives have a fitted effect of over 45% in size; note: potency is the fitted concentration of half-maximal effect
Procedure, shortened: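 CHO cells stably expressing human HTR2A were plated for 18 h at 37 C, then loaded with calcium dye for 1 h. Compounds were preincubated 5 min at room temperature before DOI (4 nM solution) was added. Kinetic fluorescence was read for 3 min.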

[13] = biological target: Muscarinic acetylcholine receptor M1 (Homo sapiens) (UniProt P11229); assay: Cholinergic receptor muscarinic 1 (CHRM1) small molecule antagonists, cell-based qHTS assay (AID 1963588); note: nearly all actives have a fitted effect of over 40% in size; note: potency is the fitted concentration of half-maximal effect
Procedure, shortened: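 Compounds were tested at 15 concentrations in three independent runs. Dye-loaded CHRM1-CHO cells were exposed 5 min at room temperature before stimulation by acetylcholine added at 50nM. Intracellular calcium was read kinetically on FDSS for 3 min.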

[14] = cAMP Responsive Elements (CRE) small molecule agonists, cell-based qHTS assay (AID 1963590)
Procedure, shortened: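 Quantitative HTS for CRE agonists: HEK 293T CRE-bla cells, overnight plating, 3 h compound incubation at 37 C/5% CO2, then 2 h room-temperature LiveBLAzer B/G FRET substrate loading.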

[15] = cAMP Responsive Elements (CRE) small molecule antagonists, cell-based qHTS assay (AID 1963591; active = well fitted inhibition curve with a large enough effect in the signal ratio in the repeat runs, not every such curve was filed as active; the % refers to the signal ratio)
Procedure, shortened: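 Fluorescence intensity from cleaved LiveBLAzer B/G substrate (2 h, room temperature) quantified CRE-bla activity in HEK 293T cells exposed 3 h to compound with 0.25 uM final NKH477.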

[16] = biological target: D(2) dopamine receptor (Homo sapiens) (UniProt P14416); assay: Dopamine D2 receptor (DRD2) small molecule agonists, cell-based qHTS assay (AID 1963594); note: nearly all actives have a fitted effect of over 35% in size
Procedure, shortened: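 cAMP accumulation in DRD2-HEK293 cells measured by HTRF after 1 h detection; compounds added 10 min before NKH477 (200nM […]) forskolin-analogue stimulation, 30 min at room temperature, with Ro20-1724 present at 0.1 mM final.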

[17] = biological target: D(2) dopamine receptor (Homo sapiens) (UniProt P14416); assay: Dopamine D2 receptor (DRD2) small molecule antagonists, cell-based qHTS assay (AID 1963595; active = well fitted inhibition curve with a large enough effect in the signal ratio in the repeat runs, with a control signal flat; the % refers to the signal ratio; note: potency is the fitted concentration of half-maximal effect)
Procedure, shortened: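 Readout: HTRF cAMP, cAMP-d2 competing with cellular cAMP for anti-cAMP cryptate, read after 1 h. Cells: DRD2-HEK293. Conditions: 0.1 mM Ro20-1724, 12 nM quinpirole, 200 nM NKH477, 30 min RT.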

[18] = p53 small molecule agonists, cell-based qHTS assay with human liver microsomes: qHTS cell viability counter screen (AID 1963579); note: nearly all actives have a fitted effect of over 45% in size
Procedure, shortened: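 After the 460/530 nm beta-lactamase read, CellTiter-Glo was added to the same wells and luminescence measured after 30 min at room temperature, giving viability of p53RE-bla cells treated 16 h with compounds plus microsomes and NADPH.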

[19] = p53 small molecule agonists, cell-based qHTS assay: qHTS cell viability counter screen (AID 1963581); note: nearly all actives have a fitted effect of over 45% in size; note: potency is the fitted concentration of half-maximal effect
Procedure, shortened: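 Multiplexed with the reporter read, a CellTiter-Glo step (30 min, room temperature) gauges ATP-based viability of HCT-116 p53RE-bla cells after 16 h compound incubation at 37 C.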

[20] = biological target: Beta-2 adrenergic receptor (Homo sapiens) (UniProt P07550); assay: Adrenergic beta2 receptor (ADRB2) small molecule agonists, cell-based qHTS assay (AID 1963593);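 note: CHO cells stably overexpressing human ADRB2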
Procedure, shortened: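 CHO cells stably over-expressing ADRB2 were plated overnight at 37C, then dosed with compounds plus a stimulation mix containing 100uM IBMX and 25uM Ro-20-1724 for 0.5hr at room temperature. cAMP was measured by HTRF competition, 1hr.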

Measured: Potency

D(2) dopamine receptor (Homo sapiens), sequence (P14416 whole entry, looked up): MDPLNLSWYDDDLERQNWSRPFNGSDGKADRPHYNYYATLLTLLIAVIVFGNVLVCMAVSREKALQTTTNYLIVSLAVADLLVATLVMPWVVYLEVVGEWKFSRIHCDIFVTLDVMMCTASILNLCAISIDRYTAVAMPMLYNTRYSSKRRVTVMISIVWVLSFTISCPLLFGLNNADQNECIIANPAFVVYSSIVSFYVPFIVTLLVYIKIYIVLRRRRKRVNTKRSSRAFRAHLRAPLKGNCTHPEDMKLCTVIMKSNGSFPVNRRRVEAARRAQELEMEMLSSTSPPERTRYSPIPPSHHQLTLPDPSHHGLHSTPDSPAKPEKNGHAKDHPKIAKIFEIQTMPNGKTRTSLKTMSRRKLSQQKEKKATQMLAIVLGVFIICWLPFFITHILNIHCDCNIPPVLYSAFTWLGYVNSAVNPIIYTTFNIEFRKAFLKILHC
5-hydroxytryptamine receptor 2A (Homo sapiens), sequence (P28223 whole entry, looked up): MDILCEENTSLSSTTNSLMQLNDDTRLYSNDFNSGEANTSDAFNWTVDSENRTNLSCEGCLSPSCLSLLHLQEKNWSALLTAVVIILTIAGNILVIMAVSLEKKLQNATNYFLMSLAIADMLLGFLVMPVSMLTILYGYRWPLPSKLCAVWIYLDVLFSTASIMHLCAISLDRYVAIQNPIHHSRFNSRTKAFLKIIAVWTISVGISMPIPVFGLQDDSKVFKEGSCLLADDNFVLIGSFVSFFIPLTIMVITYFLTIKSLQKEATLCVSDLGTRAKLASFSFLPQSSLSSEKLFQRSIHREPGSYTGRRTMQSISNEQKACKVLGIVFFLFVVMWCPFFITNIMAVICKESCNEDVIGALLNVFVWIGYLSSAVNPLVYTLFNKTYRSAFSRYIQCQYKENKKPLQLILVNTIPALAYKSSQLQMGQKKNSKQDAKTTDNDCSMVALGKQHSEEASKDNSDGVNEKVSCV
Beta-2 adrenergic receptor (Homo sapiens), sequence (P07550 whole entry, looked up): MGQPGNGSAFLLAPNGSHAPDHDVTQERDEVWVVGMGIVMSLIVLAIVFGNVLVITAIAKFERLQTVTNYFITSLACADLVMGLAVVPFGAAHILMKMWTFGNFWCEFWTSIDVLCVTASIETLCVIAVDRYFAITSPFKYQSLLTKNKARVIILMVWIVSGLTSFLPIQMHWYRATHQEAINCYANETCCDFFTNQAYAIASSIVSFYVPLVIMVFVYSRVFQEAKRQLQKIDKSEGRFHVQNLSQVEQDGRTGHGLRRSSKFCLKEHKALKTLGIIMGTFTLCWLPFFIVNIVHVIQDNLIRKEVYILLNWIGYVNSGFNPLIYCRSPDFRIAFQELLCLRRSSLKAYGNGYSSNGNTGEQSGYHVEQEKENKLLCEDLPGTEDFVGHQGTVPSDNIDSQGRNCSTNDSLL
Gonadotropin-releasing hormone receptor (Homo sapiens), sequence (P30968 whole entry, looked up): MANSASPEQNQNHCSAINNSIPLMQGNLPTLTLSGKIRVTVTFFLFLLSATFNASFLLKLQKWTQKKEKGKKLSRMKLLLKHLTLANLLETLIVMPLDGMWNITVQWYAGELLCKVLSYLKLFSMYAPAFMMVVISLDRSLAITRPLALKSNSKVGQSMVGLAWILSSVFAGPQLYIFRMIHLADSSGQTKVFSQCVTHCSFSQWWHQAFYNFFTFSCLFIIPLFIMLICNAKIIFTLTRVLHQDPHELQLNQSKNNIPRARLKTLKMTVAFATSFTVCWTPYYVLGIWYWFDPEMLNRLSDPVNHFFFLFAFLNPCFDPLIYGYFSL
KiSS-1 receptor (Homo sapiens), sequence (Q969F8 whole entry, looked up): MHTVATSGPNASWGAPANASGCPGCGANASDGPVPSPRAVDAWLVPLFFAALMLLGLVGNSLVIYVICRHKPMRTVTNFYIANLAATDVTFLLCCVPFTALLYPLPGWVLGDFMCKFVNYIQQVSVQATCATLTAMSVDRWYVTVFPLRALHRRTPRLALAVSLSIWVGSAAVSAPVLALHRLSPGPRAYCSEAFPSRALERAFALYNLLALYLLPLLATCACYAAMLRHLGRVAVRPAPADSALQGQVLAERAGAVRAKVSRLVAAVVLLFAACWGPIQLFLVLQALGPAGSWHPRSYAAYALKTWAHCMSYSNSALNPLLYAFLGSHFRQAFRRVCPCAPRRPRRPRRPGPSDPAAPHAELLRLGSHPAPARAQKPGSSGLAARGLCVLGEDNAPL
Muscarinic acetylcholine receptor M1 (Homo sapiens), sequence (P11229 whole entry, looked up): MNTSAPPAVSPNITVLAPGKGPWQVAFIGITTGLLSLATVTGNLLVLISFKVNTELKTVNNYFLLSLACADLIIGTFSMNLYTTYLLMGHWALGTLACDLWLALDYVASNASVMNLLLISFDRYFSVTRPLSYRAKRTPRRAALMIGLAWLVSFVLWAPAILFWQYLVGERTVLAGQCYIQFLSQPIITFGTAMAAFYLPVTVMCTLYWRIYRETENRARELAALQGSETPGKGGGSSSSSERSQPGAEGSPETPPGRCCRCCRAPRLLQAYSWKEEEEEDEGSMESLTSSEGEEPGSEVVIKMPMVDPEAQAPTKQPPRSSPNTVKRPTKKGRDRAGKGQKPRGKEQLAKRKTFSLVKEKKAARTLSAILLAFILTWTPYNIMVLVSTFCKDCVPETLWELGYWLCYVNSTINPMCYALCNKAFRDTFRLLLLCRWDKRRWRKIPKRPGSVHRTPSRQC

CCN(CCCc1ccccc1)CCCc1ccccc1
inactive: [1] | [2] | [3] | [4] | [5] | [6] | [7] | [8] | [9] | [10] | [11]

CC(C)OC(=O)CCC(=O)OC(C)C
not listed: [18] | [19] | [20]
inactive: all other assays above

Clc1ccc2cc3ccccc3cc2c1
active: [8] 40.7 µM
not listed: [6] | [14] | [15] | [20]
inactive: all other assays above

C[C@H]1c2cccc(O)c2C(O)=C2C(=O)[C@]3(O)C(O)=C(C(N)=O)C(=O)[C@@H](N(C)C)[C@@H]3[C@@H](O)[C@@H]21
not listed: [6] | [14] | [15]
inactive: all other assays above

CC(=O)Oc1ccc2c(c1)CC[C@@H]1[C@@H]2CC[C@]2(C)[C@@H](O)CC[C@@H]12
not listed: [18] | [20]
inactive: all other assays above

CN(C)CCOC(c1ccccc1)c1ccc(Br)cc1 (stereo unspecified)
active: [12] 6.5 µM | [13] 3.65 µM
not listed: [7] | [15] | [19]
inactive: all other assays above

CCc1cccc2c(CCO)c[nH]c12
not listed: [14] | [18]
inactive: all other assays above

Nc1ncn([C@H]2C[C@H](O)[C@@H](CO)O2)c(=O)n1
not listed: [6] | [8] | [17]
inactive: all other assays above

C/C=C/C(=O)C1=C(C)CCCC1(C)C
not listed: [7] | [9] | [12] | [16] | [20]
inactive: all other assays above

CC1(C)O[C@@H]2C[C@H]3[C@@H]4CCC5=CC(=O)CC[C@]5(C)[C@@]4(F)[C@@H](O)C[C@]3(C)[C@]2(C(=O)CCl)O1
not listed: [7] | [9] | [10] | [12] | [13] | [14] | [15]
inactive: all other assays above

O=c1[nH]sc2ccccc12
active: [1] 24.3 µM | [2] 12.2 µM
not listed: [7] | [9] | [11] | [14] | [15] | [16] | [18]
inactive: all other assays above

C=C1CC[C@H]2C[C@@H]1C2(C)C
not listed: [6] | [8]
inactive: all other assays above

CC(=O)Oc1cccc(C)c1
not listed: [14] | [18]
inactive: all other assays above

CC(=O)OC(C)OC(=O)C(C)c1ccc(-c2ccccc2)c(F)c1 (stereo unspecified)
not listed: [7] | [8] | [12] | [14] | [15] | [18] | [20]
inactive: all other assays above

CCCCC1C(=O)N(c2ccccc2)N(c2ccc(O)cc2)C1=O (stereo unspecified)
active: [1] 21.1 µM | [2] 10.6 µM
not listed: [8] | [13] | [14] | [15] | [17] | [18] | [20]
inactive: all other assays above

Cc1nc2sccn2c(=O)c1CCN1CCC(=C(c2ccc(F)cc2)c2ccc(F)cc2)CC1
active: [1] 26.6 µM | [13] 2.59 µM | [17] 26.6 µM
not listed: [8] | [12] | [14] | [15] | [18] | [20]
inactive: all other assays above

CC(=O)OC(OC(C)=O)c1ccc([N+](=O)[O-])o1
inactive: [3] | [4] | [5] | [6] | [9] | [13] | [10] | [16] | [17]
active: [1] 62.2 µM | [2] 24.8 µM

CC1=CC=C(C(C)C)CC1
not listed: [6]
inactive: all other assays above

CNC(C)=O
not listed: [6] | [8] | [17]
inactive: all other assays above

ClCCOCCOCCCl
not listed: [7] | [20]
inactive: all other assays above

COC(=O)C1=C(C)NC(C)=C(C(=O)OCC(C)=O)C1c1ccccc1[N+](=O)[O-] (stereo unspecified)
not listed: [7] | [9] | [10] | [18] | [20]
inactive: all other assays above

COc1ccccc1N1CCN(CC(O)COc2cccc3ccccc23)CC1 (stereo unspecified)
active: [12] 5.79 µM | [11] 2.11 µM | [17] 33.5 µM
not listed: [10] | [15] | [16] | [18] | [20]
inactive: all other assays above

CCCC(=O)OCCC(C)CCC=C(C)C (stereo unspecified)
not listed: [6] | [8] | [17]
inactive: all other assays above

Cc1cc2nc(N)sc2cc1C
not listed: [6] | [11] | [15] | [20]
inactive: all other assays above

CCc1ncc(C)[nH]1
not listed: [7] | [15]
inactive: all other assays above

NS(=O)(=O)c1ccc(C(=O)O)cc1
not listed: [7] | [15] | [19]
inactive: all other assays above

CC(C)(C)CC(C)(C)c1ccc(O)c(Cc2ccc(Cl)cc2Cl)c1
active: [1] 8.41 µM | [19] 8.9 µM
not listed: [8] | [14] | [15] | [17] | [18]
inactive: all other assays above

CCO[Si](CCC1CCC2OC2C1)(OCC)OCC (stereo unspecified)
not listed: [6] | [8]
inactive: all other assays above

O=C(O)c1c2ccccc2cc2ccccc12
active: [2] 48.4 µM
not listed: [7] | [13] | [14] | [19]
inactive: all other assays above

CCCCOC(=O)c1ccccc1
not listed: [6] | [11]
inactive: all other assays above

CCCCCCCCCCCCN(CCCCCCCCCCCC)CCCCCCCCCCCC
not listed: [15] | [18]
inactive: all other assays above

C=CCOCC(O)CCl (stereo unspecified)
not listed: [7] | [20]
inactive: all other assays above

C=C1c2cccc(O)c2C(O)=C2C(=O)[C@]3(O)C(O)=C(C(N)=O)C(=O)[C@@H](N(C)C)[C@@H]3[C@@H](O)[C@H]12
not listed: [6] | [11] | [20]
inactive: all other assays above
